# Compounds without any hit were thinned out: in the full panel of roughly 79,000, 15% have a hit. Values without a mark were called inactive. Calls of active or inactive are those of the source. Cut-off read from the data, not from the text of the source: active = growth inhibition above about 70%; inactive = the rest.
# How the values were obtained:
# [1] = NCI Yeast Anticancer Drug Screen. Data for the rad50 strain (AID 155);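 note: 0% = growth of vehicle-only cultures of the same strain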; settings: S. cerevisiae rad50 strain growth inhibition, stronger effect = higher value
# Summary of the method: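 Compounds were tested on a yeast strain with an engineered DNA damage repair alteration; the reported value is growth inhibition normalised to vehicle treatment.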
# [2] = NCI Yeast Anticancer Drug Screen. Data for the mec2-1 strain (AID 157); settings: S. cerevisiae mec2-1 strain, stronger effect = higher value
# Summary of the method: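 Strain: mec2-1 (DNA repair/cell cycle alteration). Compound exposure, then growth measured; inhibition expressed relative to vehicle.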
# [3] = NCI Yeast Anticancer Drug Screen. Data for the sgs1 mgt1 strain (AID 161);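 note: 0% = growth of cultures given vehicle only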; settings: S. cerevisiae sgs1 mgt1 strain, stronger effect = higher value
# Summary of the method: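 Mutant yeast exposed to compound; growth scored against vehicle-only wells.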
# [4] = NCI Yeast Anticancer Drug Screen. Data for the cln2 rad14 strain (AID 165);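 note: 0% = growth equal to vehicle treated cultures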; settings: S. cerevisiae cln2 rad14 strain, stronger effect = higher value
# Summary of the method: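 Compounds are applied to the cln2 rad14 yeast strain, and growth is then compared with that of vehicle-treated cultures to give inhibition.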
# [5] = NCI Yeast Anticancer Drug Screen. Data for the bub3 strain (AID 167); settings: S. cerevisiae bub3 mutant strain, stronger effect = higher value
# Summary of the method: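 Growth of a checkpoint-deficient yeast mutant is measured after compound exposure. Values represent inhibition relative to vehicle.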
# [6] = NCI Yeast Anticancer Drug Screen. Data for the mlh1 rad18 strain (AID 175); settings: S. cerevisiae mlh1 rad18 strain growth inhibition, stronger effect = higher value
# Summary of the method: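 Read-out is yeast growth inhibition, calculated against vehicle-only controls. The compound was applied to a strain engineered with DNA damage repair alterations.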
# [7] = at 5.0 µM (retest, dose inferred, filed as 0.5)
# [8] = at 50.0 µM (retest, dose inferred, filed as 5.0)
SMILES,"growth inhibition [1, 7]","growth inhibition [1, 8]",growth inhibition ([1]; at 50.0 µM),"growth inhibition [2, 7]","growth inhibition [2, 8]",growth inhibition ([2]; at 50.0 µM),"growth inhibition [3, 7]","growth inhibition [3, 8]",growth inhibition ([3]; at 50.0 µM),"growth inhibition [4, 7]","growth inhibition [4, 8]",growth inhibition ([4]; at 50.0 µM),"growth inhibition [5, 7]","growth inhibition [5, 8]",growth inhibition ([5]; at 50.0 µM),"growth inhibition [6, 7]","growth inhibition [6, 8]",growth inhibition ([6]; at 50.0 µM)
CC(C)OC(=O)c1ccccc1C(=C1C=C(Br)C(=O)C(Br)=C1)c1cc(Br)c(O)c(Br)c1,85% (active),95% (active),90.7% (active),88% (active),98% (active),91.9% (active),70% (active),95% (active),90.9% (active),96% (active),97% (active),88.2% (active),94% (active),97% (active),91% (active),96% (active),96% (active),90.5% (active)
Nc1ccc(O)c(=O)cc1,-1%,1%,50.2%,-40%,11%,45.1%,0%,18%,62.2%,-2%,0%,25.1%,-8%,4%,76.6% (active),-2%,15%,59.9%
CCC1C(c2ccccc2O)c2cc3c(cc2OC1N1CCOCC1)OCO3 (configuration not stated),-18%,98% (active),85.9% (active),-32%,99% (active),88.3% (active),-42%,98% (active),88.2% (active),9%,99% (active),88.9% (active),-50%,99% (active),88.8% (active),-13%,98% (active),91.2% (active)
Nc1ccc2c(c1)CN1C(=O)c3ccccc3C1=N2,24%,54%,67.3%,8%,22%,34.6%,-3%,12%,5.55%,23%,18%,36.6%,3%,19%,22.4%,11%,19%,46%
NC(=O)C12OC3CC(CC(C3)O1)O2,-25%,-10%,5.95%,-8%,-17%,11.4%,-9%,12%,11.3%,-1%,3%,71.2% (active),2%,5%,2.75%,9%,-22%,11.2%
N#C/C(=C1/C(=O)c2ccccc2-c2ccccc21)c1ccccc1,92% (active),97% (active),97.2% (active),100% (active),99% (active),98.2% (active),99% (active),99% (active),97.6% (active),61%,97% (active),98.2% (active),99% (active),98% (active),98% (active),99% (active),99% (active),98.7% (active)
CN(C)C(=S)NC(=S)Nc1ccc2ccccc2c1,5%,88% (active),62.8%,17%,89% (active),40.9%,34%,82% (active),66.2%,8%,87% (active),46.5%,2%,92% (active),57.4%,12%,92% (active),73.3% (active)
CCCNC(=O)c1cc2ccccc2cc1C(=O)OC,59%,90% (active),86% (active),48%,90% (active),88.5% (active),51%,95% (active),81.9% (active),49%,74% (active),81.1% (active),68%,94% (active),88.3% (active),65%,94% (active),86.2% (active)
Cc1ccccc1CN(C)CCO,0%,-8%,65.7%,-1%,2%,17.3%,2%,13%,14.1%,-8%,-1%,56.8%,-5%,-5%,13.6%,-5%,-6%,13.8%
C[Si](C)(C)C1=C([Si](C)(C)C)C(Cl)(Cl)C1=O,10%,32%,12%,12%,17%,9.35%,20%,49%,72.2% (active),6%,40%,45.5%,16%,33%,29.2%,18%,38%,32.4%
O=C(O)c1ccccc1/C=C1\Cc2ccc3c(c2C1=O)CCCC3,18%,18%,81.6% (active),6%,6%,83.1% (active),6%,6%,81.3% (active),-4%,-4%,85.5% (active),-5%,-5%,81.5% (active),12%,12%,79.9% (active)
S=C(Nc1ccccc1)N(Cc1ccccc1)c1ccccc1,-7%,51%,62%,10%,57%,28.6%,-7%,50%,46.2%,-8%,8%,32.5%,3%,42%,65.9%,4%,72% (active),48.7%
C[N+]1(Cc2ccc([N+](=O)[O-])cc2)CCC[C@H]1c1ccc[n+](Cc2ccc([N+](=O)[O-])cc2)c1 (some centres not stated),0%,27%,10.2%,-1%,13%,8.85%,-15%,-2%,65.1%,-7%,0%,63.2%,2%,11%,9.65%,-28%,24%,84.6% (active)
CCOc1c(N=Nc2ccc(Cl)cc2)c(-c2ccccc2)nn1C(N)=S,3%,90% (active),93.4% (active),-11%,89% (active),94.7% (active),18%,92% (active),93.9% (active),-13%,87% (active),93.3% (active),1%,92% (active),92.4% (active),0%,90% (active),93.1% (active)
C/C(O)=C(/C=N\C(=S)Nc1ccc(Cl)c(Cl)c1)C(=O)Nc1ccccc1C,-11%,40%,67%,-6%,26%,39.6%,1%,22%,73.5% (active),-7%,34%,-10.2%,-15%,13%,51.6%,11%,22%,57.7%
Cc1cccc(NC(=O)Oc2ccc(Cl)c3cccnc23)c1,75% (active),99% (active),88.5% (active),57%,99% (active),88.7% (active),97% (active),99% (active),91.8% (active),95% (active),99% (active),89.9% (active),82% (active),67%,85.5% (active),72% (active),99% (active),88.8% (active)
Oc1ccc(Br)cc1-c1nc2cc(Cl)c(Cl)cc2nc1-c1cc(Br)ccc1O,48%,80% (active),81.2% (active),46%,85% (active),86.3% (active),44%,88% (active),88.6% (active),47%,91% (active),86.1% (active),45%,86% (active),81.7% (active),48%,90% (active),80.7% (active)
CCOC(=O)C1CCC(=O)O1 (configuration not stated),-4%,43%,-14%,3%,87% (active),7.85%,4%,78% (active),2.4%,-23%,36%,16.6%,2%,93% (active),10.8%,-1%,95% (active),-1.15%
CCOCCOC(=O)c1cc([N+](=O)[O-])cc([N+](=O)[O-])c1,-4%,94% (active),60.2%,-5%,98% (active),66.3%,-3%,93% (active),53.8%,-3%,41%,-1.5%,-8%,94% (active),91.7% (active),2%,98% (active),95.9% (active)

# From PubChem BioAssay (NCI)
